Among all 360,000 compounds or so, about 17,000 (4.7%) were called active. About 5% were inconclusive and are not listed. Shown is part of a subset that was picked to be rich in actives. A number with no mark means an inactive call. Cut-off read from the data, not from the text of the source: active = activity change below about -50%; inconclusive = mostly about -30% to -49%; inactive = weaker than that.
% is set by controls: 0 for no effect and ±100 for the full control effect.

This experiment can be described thus: qHTS for Inhibitors of Inflammasome Signaling: IL-1-beta AlphaLISA Primary Screen. Conditions: THP-1 LPS/ATP IL-1B secretion, 16 h; at 57.5 µM, active compounds read low. In a few lines:
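Secreted IL-1B measured by AlphaLISA bead assay after 16 h compound exposure of THP-1 cells; compounds (final up to 57.5 uM) added 1 h before LPS (250 ng/mL) and ATP (1.25 mM) stimulation; lower signal means less secretion.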
On the technique in general: In qHTS, concentration-response curves come from the screen itself.
For the compound `CCN(CC)C(=O)C1=C(C)N(Cc2ccc(OC)cc2)C(=O)C(CC(=O)NCCCCc2ccccc2)C1` (stereo not drawn), the activity change was -14.3%.

For the compound `CC(NC(=S)Nc1ccccc1)C1COc2ccccc2O1` (stereo not drawn), the activity change is -4.51%.

`O=C(CCl)Nc1ccc(Sc2ccc(NC(=O)CCl)cc2)cc1`: the activity change was -101% (active).

Take `O=C1COc2ccc(S(=O)(=O)Nc3ccc(OC(F)(F)F)cc3)cc2N1`: the activity change is 6.28%.

For `O=C(Nc1ccc(Cl)c(C(F)(F)F)c1)C1Cc2c(-c3ccccc3Oc3ccccc3)ccnc2O1` (stereo not drawn), the activity change was -13.9%.

As for `CCN(CC)C(=O)c1sc(NC(=O)c2ccco2)c(C#N)c1C`, the activity change was -26.1%.

As to `O=C(Nc1ccc(Br)cn1)c1ccc([N+](=O)[O-])o1`, the activity change was -155% (active).

Take `CCc1nc2c(OCC(N)=O)cccn2c1N(C)C(=O)c1ccc(OC)cc1`: the activity change was 3.49%.

Take `COc1ccc(S(=O)(=O)N(C)CC(=O)NCCCN2CCOCC2)cc1Cl`: the activity change is 25.8%.

Regarding `Clc1ccc(C[n+]2cc(-c3ccc(Cl)cc3)n3c2CCC3)cc1`, the activity change was -53.1% (active).

For the compound `O=S1(=O)C[C@@H](N2CCN(CCO)CC2)[C@H](COCc2ccccc2)N1`, the activity change is -19.7%.

For `O=C(Cn1cc(C(F)(F)F)ccc1=O)N/N=C/c1ccc(Cl)cc1Cl`, the activity change was 0%.

Regarding `CCN1CCN(CCNC(=O)c2ccc3c(c2)NC(=O)/C(=C\c2cccc(Cl)c2)S3)CC1`, the activity change was 12.3%.

Regarding `CC(C)c1ccc(NC(=S)NNc2ccc(Cl)c(C(=O)O)c2)cc1`, the activity change was 20.7%.

Turning to `Cc1nnc(SCC(=O)N2c3ccccc3C(C)(c3ccc(Cl)cc3)CC2(C)C)s1` (stereo not drawn), the activity change is -71.6% (active).

`CCOC1=C2[C@H]([C@H]3C(=O)N(c4ccccc4)C(=O)[C@H]3C1)[C@@H](c1ccccc1)N(S(=O)(=O)c1ccc(C)cc1)[C@H]2c1ccccc1`: the activity change is 21.6%.

As to `COCCNC(=O)CSc1nc(N)c(NC(=O)c2ccco2)c(=O)[nH]1`, the activity change was 0.73%.

As to `Cc1ccccc1NC(=O)Cc1nc(COC(=O)c2ccc(C(F)(F)F)cc2)cs1`, the activity change is -4.36%.

In the case of `CCOC(=O)c1c(C)nc2c(c1C)c(=O)oc1ccccc12`, the activity change is 7%.

As for `Cc1cc(Br)ccc1NC(=O)c1cnc(N2CCN(c3ccccn3)CC2)c2ccccc12`, the activity change was 1.57%.

For the compound `CCc1ccc(C2C(C#N)=C(N)Oc3n[nH]c(CC(=O)OC)c32)cc1` (stereo not drawn), the activity change was -9.71%.

Regarding `O=C(CSc1ncn[nH]1)Nc1nc2c(F)c(F)c(F)cc2s1`, the activity change was -7.33%.

In the case of `CC(C)C[C@H]1CNC(=O)C(=O)N1C[C@@H]1CCCN1C[C@H](Cc1ccccc1)N1C[C@H](CC(C)C)N(CC2CCCCCC2)C(=O)C1=O`, the activity change was 0%.

In the case of `CCOc1cccc(=O)c2c(C)n(CC3CCCO3)c(C)c12` (stereo not drawn), the activity change is 13.1%.

Take `CCCCCCSc1ccc(-c2nc3ccc(Cl)cn3c2NCc2ccccc2)cc1`: the activity change is -8.09%.

`CN(CC(=O)Nc1ccc(Cl)cc1)C(=O)CNC(=O)c1ccc2ccccc2c1`: the activity change is -102% (active).

As to `CNC(=S)NNC(=O)c1oc2nc(-c3ccccc3)cc(-c3ccco3)c2c1N`, the activity change was -18%.

Take `CCOC(=O)C1=C(CSc2nnnn2C)N(C)C(=O)NC1c1ccccc1` (stereo not drawn): the activity change is 25.6%.

Take `CCN(CC)S(=O)(=O)c1ccc(NC(=O)c2cccnc2Cl)c(NC(=O)c2cccnc2Cl)c1`: the activity change is -102% (active).

For the compound `O=C(c1cccnc1)N(Cc1ccccc1)C(=O)c1cccnc1`, the activity change was 33%.

As for `CC(C)CCn1cnc2c1c(=O)n(CC(=O)NC(N)=O)c(=O)n2Cc1ccccc1`, the activity change was -1.43%.

As for `C=CCn1c2c(c3ccccc31)CCC2`, the activity change is 0%.

Consider `CC(=O)N1Cc2cc(C(=O)NCc3cccc(F)c3)nc(-c3cccc(C4=CCCC4)c3)c2[C@H]1CCO`, for which the activity change is -67.2% (active).

As to `Cc1ccc(-c2ccc(CN3C(C(C)C)C(=O)N(Cc4cn(CCC5OCCCO5)nn4)CCS3(=O)=O)cc2)cc1` (stereo not drawn), the activity change was 13%.

In the case of `Oc1ccc(-n2nnnc2SCc2c(F)cccc2Cl)cc1`, the activity change is -11.4%.

For the compound `Cc1ccc(NS(=O)(=O)c2cc3c(cc2C)NC(=O)CO3)cc1`, the activity change is -0.465%.

Turning to `CC(C)N(C(=O)CSc1nc(COc2ccccc2)nc2ccccc12)C(C)C`, the activity change was -71.7% (active).

On to `COc1ccc(/C(C)=N\NC(=O)c2ccc(-c3ccccc3)cc2)c(F)c1`, for which the activity change was 7.94%.

With `O=C(Nc1ccc(S(=O)(=O)Nc2nccs2)cc1)c1cccc(S(=O)(=O)N2CCOCC2)c1`, the activity change is 0%.

Take `OC(c1ccc(Cl)cc1)c1ncc(-c2ccc(Cl)cc2)[nH]1` (stereo not drawn): the activity change is -2.78%.

With `Cc1c(NC(=O)C(C)OC(=O)c2ccccc2O)c(=O)n(-c2ccccc2)n1C` (stereo not drawn), the activity change is 2.66%.

Consider `COc1ccc(NC(=O)/C(N=Nc2cccc(S(=O)(=O)Nc3ccc(SC(F)F)cc3)c2)=C(\C)O)cc1`, for which the activity change was 2.19%.

Consider `COc1ccc(/C=C/C(=O)Nc2c(C)nn(C)c2C)cc1COc1ccc(Br)cc1`, for which the activity change is -24.2%.

Regarding `COc1ccc(C(=O)/C=C/Nc2ccccn2)cc1`, the activity change is -1.59%.

As to `COc1cc(C=NC2CCCCC2)ccc1O`, the activity change was 9.61%.

For `Cc1cccc(C(=O)Nc2ccc3c(c2)C(=O)N(CC(C)C)C3=O)c1`, the activity change is 0.513%.

Take `CC[C@@]12C(=O)N(c3ccccc3)C(=O)N1[C@H](c1ccc(Br)cc1)[C@@H]1C(=O)N(C(C)(C)C)C(=O)[C@@H]12`: the activity change is 12%.

With `CCOC(=O)Nc1ccc2c(c1)N(C(=O)CCCl)c1ccccc1[S@]2=O`, the activity change was -96.5% (active).

On to `CCNC(=O)C1(C)CCN(Cc2ccc(C(=O)OCC)o2)C1` (stereo not drawn), for which the activity change was 0%.

With `Cc1sc2ncnc(N3CCC(C(=O)NNC(=O)c4ccc(F)cc4)CC3)c2c1C`, the activity change is -23.3%.

With `COc1ccc([C@H]2C[C@@H](n3cc(COC(=O)c4ccccc4)nn3)[C@H](O)CN2C(=O)c2cccs2)cc1`, the activity change was 3.71%.

`Cc1ccc(Cc2c(C)nc3nc(SCC(=O)NCCN4CCOCC4)nn3c2C)cc1`: the activity change was 7.76%.

With `Cc1cc(C)c2c(=O)n3c(nc2c1)C(CC(C)C)NC(=O)c1cc2ccccc2cc1-3` (stereo not drawn), the activity change is 24.5%.

With `COc1ccc(CSc2nnnn2-c2ccc(C(=O)O)cc2)cc1`, the activity change was -2.8%.

In the case of `COc1ccc(NC(=O)N(C)C[C@H]2Oc3ncc(C#C[C@@H](C)O)cc3C(=O)N([C@H](C)CO)C[C@H]2C)cc1`, the activity change is -13.1%.

Take `C[C@@H]1CN([C@@H](C)CO)C(=O)c2cccc(NS(=O)(=O)c3ccc(F)cc3)c2O[C@H]1CN(C)C(=O)NC1CCCCC1`: the activity change is 2.27%.

As to `O=C(Nc1cccc(C(F)(F)F)c1)c1ccc(N2CCNCC2)c([N+](=O)[O-])c1`, the activity change was -82.2% (active).

As to `CCCCC(=O)N(C)c1c(CC)nc2c(OCc3ccc(S(C)(=O)=O)cc3)cccn12`, the activity change was 28.1%.

For the compound `Cc1ccc(OCC(O)CN2CCN(CC(O)COc3ccc(C)cc3Cl)CC2)c(Cl)c1` (stereo not drawn), the activity change was 4.54%.

Regarding `Cc1cccc(-c2ncc(CN3CCC(CO)(CCCc4ccccc4)CC3)cn2)c1`, the activity change was -19.1%.

With `O=C(CC1SC(N2CCCC2)=NC1=O)Nc1ccc(C(=O)NCCc2ccc(F)cc2)cc1` (stereo not drawn), the activity change is 17.8%.

Consider `O=C(c1c(F)cccc1Cl)N1CCN(c2ccccn2)CC1`, for which the activity change is -9.43%.

With `COC(=O)c1ccccc1Sc1c(/C=N/OCc2ccc(Cl)cc2)c(C(F)(F)F)nn1C`, the activity change was 20.2%.

Consider `CCCCN1C(=O)C(CC(=O)NCc2cccs2)CC(C(=O)N2CCCCCC2)=C1C` (stereo not drawn), for which the activity change is 7%.

In the case of `CCNC(=O)COC(=O)/C=C/c1c(C)nn(Cc2cccc(OC)c2)c1Cl`, the activity change is -4.38%.

Take `CCn1c2ccccc2c2cc(NC(=O)COC(=O)c3ccccc3Br)ccc21`: the activity change is -18.9%.

For the compound `Cc1ccccc1-c1ccc2c(c1)O[C@@H](CN(C)Cc1ccc(C(=O)O)cc1)[C@@H](C)CN([C@H](C)CO)S2(=O)=O`, the activity change was 20.6%.

Turning to `CCc1nc2ccc(C(=O)N(C)CCN(C)C)cn2c1N(CC)CCOC`, the activity change is -19.3%.

On to `Oc1c(Cl)cc(Cl)cc1/C=N/c1ncn[nH]1`, for which the activity change was -20.2%.

Take `CC(C)OCCCNc1ncnc2c1[nH]c1ccc(F)cc12`: the activity change was -71% (active).

Take `CNC(=O)C1CN(C(=O)c2cccc(S(=O)(=O)N3CCc4ccccc43)c2)c2ccccc2O1` (stereo not drawn): the activity change is 31.5%.

Consider `COc1ccc(C(N)c2csc(NC(=O)Nc3cccc(C(F)(F)F)c3)n2)cc1` (stereo not drawn), for which the activity change is -81.4% (active).

On to `C/C(=N\NC(=O)Cc1ccc(Cl)cc1)c1ccccn1`, for which the activity change is -103% (active).

Consider `COc1ccc(NC(=S)NC2CCS(=O)(=O)C2)cc1` (stereo not drawn), for which the activity change was 7%.

For the compound `CCN(CCN(C)C)C(=O)c1ccc2nc(C)c(N(C)C(=O)CCc3ccccc3)n2c1`, the activity change was 10.6%.

For `O=C(/C=C/c1ccc(Cl)cc1)N1CCN(c2ccccc2[N+](=O)[O-])CC1`, the activity change was -78.3% (active).

As to `O=C(COc1ccc(F)cc1)N(CC1=CCS(=O)(=O)C1)c1ccccc1`, the activity change was 0.865%.

For the compound `O=C(NN=CC=Cc1ccccc1)C(O)C(O)C(=O)NN=CC=Cc1ccccc1` (stereo not drawn), the activity change was -17.2%.

`COCCNc1ncnc2c1ncn2[C@H]1CN(Cc2ccc(OC)cc2)C[C@@H](CO)O1`: the activity change is -0.989%.

Take `O=C(COC(=O)c1ccc[nH]c1=O)Nc1ccc2c(c1)OC(F)(F)O2`: the activity change was 23.1%.

Turning to `COC(=O)COc1ccc(S(=O)(=O)N2CCOCC2)cc1`, the activity change was -50.5% (active).

As to `O=c1[nH]c(N2CCN(Cc3ccc4c(c3)OCO4)CC2)nc2c1CCCC2`, the activity change was 4.34%.

With `CC(C)c1ccc(-c2nn[nH]n2)cc1`, the activity change is -4.8%.

Regarding `Cc1nc2ccc(C(=O)N(C)CC3CCCN(CCc4ccc(Cl)cc4)C3)cc2[nH]1` (stereo not drawn), the activity change is 8.01%.

Consider `CS(=O)(=O)c1sc2nc(-c3ccccc3)cc(-c3ccccc3)c2c1N`, for which the activity change was -67.8% (active).

With `NC1=NC(=O)C2(COC(c3ccccc3Cl)OC2)S1` (stereo not drawn), the activity change is -5.39%.

As to `O=C(Nc1ccnn1C1CCN(C/C=C/c2ccc(F)cc2)CC1)C1CCCC1`, the activity change was -71.6% (active).

`C[C@@H]1CN([C@H](C)CO)S(=O)(=O)c2ccc(C#CC3CCCCC3)cc2O[C@H]1CN(C)C(=O)Cc1ccncc1`: the activity change is -1.14%.

(Values after PubChem BioAssay AID743279 (National Center for Advancing Translational Sciences (NCATS), 2014).)
